Bioassay records deposited in PubChem by National Center for Advancing Translational Sciences (NCATS).
An excerpt weighted towards active compounds, which were near 17% of everything screened.
ATXN2 expr inh: reduces ATXN2 reporter expression in HEK-293 cells | Potency, µM (series often up to 57 µM), without a hit: top-dose activity change, negative = inhibition, most hits filed as inhibitors | HEK-293 ATXN2-luciferase reporter, luminescence, 24 h | actives 0.72% (n = 360,000) | AID 1745845; further: on the % scale 0 is the no-effect control and ±100 the full control effect; nearly all actives have a fitted effect of over 55% in size
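qHTS (up to 57 uM final) was run with 24 h compound exposure of reporter cells at 37 °C. Each well was multiplexed: SteadyGlo luminescence measured ATXN2-luciferase expression after a fluorogenic Gly-Phe-AFC viability readout (25 uM final).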
HepG2 viability: HepG2 cytotoxicity, counter-screen for TGF-b inhibitors; HepG2 CAGA-GFP viability, ATP luminescence, 18 h; Potency, µM (doses to about 46.1 µM), for inactives: at the top dose activity change, negative = cytotoxicity, usual class: cytotoxic; actives 0.76% (n = 410,000)
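CellTiter-Glo luminescence gave cytotoxicity after 18 hours at 37 degrees C. The cells were HepG2 CAGA-GFP in 1% FBS DMEM, stimulated with 500 pg/mL TGF-beta after compound addition. %Activity was normalised to no-cell wells (complete cell-killing) and DMSO (no toxicity), and curves were fitted and classified.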
DT40 TDP1 no CPT: qHTS for Inhibitors of human tyrosyl-DNA phosphodiesterase 1 (TDP1): qHTS in cells in absence of CPT. DT40 Tdp1-/- hTDP1 cells, no CPT, ATP luminescence, 48 h. Potency, µM (titrated, usually from 46.2 µM), without a hit: at the highest dose activity change, negative = growth inhibition, hits mostly inhibitors. actives 15% (n = 420,000). AID 686978, 2013; further: on the % scale 0 is the no-effect control and ±100 the full control effect; nearly all actives have a fitted effect of over 55% in size
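Growth of hTDP1-complemented DT40 Tdp1-knockout cells is measured by ATP luminescence after at least 48 hr compound exposure at 37 °C, with DMSO substituting for the 20 nM CPT used in the parallel screen.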
S2 tox: reduces viability in counter-screen for ATXN expression inhibitors. Potency, µM (titrated, usually from 56.7 µM), usual class: cytotoxic. S2 cells (HEK-293 line with an ATXN2-luciferase reporter) viability, CellTiter-Fluor protease fluorescence, 24 h. AID 651635. actives 0.49% (n = 400,000); further: nearly all actives have a fitted effect of over 40% in size
TDP1 cell CPT: DT40-hTDP1 cell growth loss with CPT. chicken DT40 Tdp1-/-;hTDP1 cells + 20 nM CPT, ATP luminescence, 48 h. Potency, µM (series often up to 46.2 µM), for inactives: at the top dose activity change, negative = growth inhibition, actives largely listed as inhibitors. actives 12% (n = 420,000); further: on the % scale 0 is the no-effect control and ±100 the full control effect; nearly all actives have a fitted effect of over 55% in size
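Chicken DT40 Tdp1-/- cells stably complemented with human TDP1 were seeded at 400 cells/well in medium containing 20 nM camptothecin, exposed to pin-transferred compounds, and grown at 37 °C for at least 48 hr. Viability was read as ATP luminescence.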
TGFb inhibitor: inhibitors of TGF-b signaling; actives 1.2% (n = 410,000); Potency, µM (titrated, usually from 46.1 µM), without a hit: top-dose activity, negative = inhibition, hits mostly inhibitors; AID 588855; HepG2 CAGA-GFP TGF-b/SMAD3 reporter, GFP fluorescence, 18 h; TGF-beta stimulated, 500 pg/mL final; further: on the % scale 0 is the no-effect control and ±100 the full control effect; nearly all actives have a fitted effect of over 65% in size
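GFP signal (ex488/em500-530) from TGF-beta-stimulated HEPG2 CAGA-GFP cells, 500 pg/mL final, 18 h at 37 degrees C in DMEM plus 1% FBS, normalized to unstimulated and DMSO-stimulated controls.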
The depositor's hits bear a star; i = inactive; ? = inconclusive; . = no result given; ! = a repeat was not active; [ ] = remark or other dose. The call rests on the fitted dose curve; in most records, active means well fitted curve in the direction sought with a large enough effect; inconclusive means small, poorly fitted or top-dose-only effect, or another doubt; inactive means no such curve, though single readings can be large; an effect the other way counts as inactive or inconclusive. Potency means the concentration at half of the fitted maximal effect.

SMILES	ATXN2 expr inh	HepG2 viability	DT40 TDP1 no CPT	S2 tox	TDP1 cell CPT	TGFb inhibitor
O=C(COc1ccccc1Cl)NNC(=O)c1ccc(-n2cncn2)c([N+](=O)[O-])c1	5%	5%	-9%	i	?	3%
O=C(CSc1nc2c(oc3ccccc32)c(=O)n1-c1ccccc1F)Nc1ccccc1	2%	-9%	?	i	?	?
CCOC(=O)C1CCCCN1Cc1nc(N2CCN(C(C)=O)CC2)c2ccccc2n1 (centres undefined)	.	.	-28%	i	-6%[9.04 µM]	.
Cc1ccc(N2C(=O)C(CC(=O)Nc3ccc(F)cc3)N(Cc3ccc4c(c3)OCO4)C2=O)cc1 (centres undefined)	4%	-3%	16µM*	i	?	-3%
CCCc1c(C(=O)NNc2cccc(Cl)c2)cnn1-c1ccccc1	.	-18%	?	i	?	?
CN(C)c1ccc(N2[C@@H](CC(=O)O)c3cc(C(F)(F)F)ccc3S2(=O)=O)cc1	-3%	-35%	?	i	?	-22%
N#C/C(=C\c1ccc(Cl)c([N+](=O)[O-])c1)c1ccccn1	-37%	-45%	21µM*	i	21µM*	?
CCN1c2ccccc2-c2nc(SCC(=O)NCc3ccccc3)ncc2S1(=O)=O	6%	5%	23µM*	i	18µM*	7%
O=C1c2nccnc2C(=O)N1c1ccc(F)cc1	16%	-2%	-9%	i	-1%	1%
O=C(NCCc1csc(-c2cccnc2)n1)c1ccc(Br)o1	-26%	1%	18µM*	.	?	8%
CCN1C(=O)/C(=C/C=C2/CCCN2C)OC1=S	46%	5%	5.2µM*	i	?	-17%
Cc1ccc(S(=O)(=O)c2nc(-c3ccccc3Br)oc2N(C)C)cc1	-19%	-33%	?	i	21µM*	?
CCOC(=O)[C@]12CCC=C1N(Cc1ccc3c(c1)OCO3)C(=O)[C@H](CC(=O)NCc1cccc3ccccc13)C2	-17%	.	?	?	?	.
FC(F)(F)c1cc(Cl)c2nc(-c3ccc(Cl)cc3)c(Cc3ccccc3)n2c1	5%	2%	-11%	i	-13%	?
COc1ccc(CN2CCC(n3cc(C(=O)N4CCCCC4)nn3)CC2)c(OC)c1	.	.	-23%	i	2%[9.04 µM]	.
C(=N\Nc1nc(Nc2ccccc2)nc(Nc2ccccc2)n1)/c1cccnc1	-6%	-42%	10µM*	?	16µM*	-6%
CSc1cccc(NC(=O)c2ccc(CN3CCc4ccccc4C3)cc2)c1	?	-17%	-49%	i	?	0%
CCc1nc(N2CCN(C(=O)c3ccco3)CC2)c2oc3ccccc3c2n1	?	-20%	21µM*	?	21µM*	1%
CCN1CCC[C@H]1CNCCCn1cnc2c(SC)ncnc21	-7%	-44%	-4%	i	2%	?
CC(C)Oc1ccc(CNC(=O)c2ccc3nc(Cc4ccccc4)oc3c2)cc1	-13%	-31%	-28%	i	?	?
C#CCOCCOCCOCCNc1nc(N2CCN(C(=O)CCCCCCCCCCNC(=O)Cn3cc(CCCCCN)nn3)CC2)nc(N2CCN(C(=O)CCCCCCCCCCNC(=O)[C@H]([C@@H](C)CC)n3cc(CCCCCN)nn3)CC2)n1	?	-116%	?	22µM*	23µM*	?
Cc1ccc(/C=C/c2onc(C)c2S(=O)(=O)N2CCC(C(=O)N3CCCCC3)CC2)cc1	-8%	-19%	?	?	?	-11%
COc1ccc(C(CCNCc2ccc(N(C)C)cc2)c2ccccc2)cc1 (centres undefined)	?	-186%	21µM*	22µM*	21µM*	?
O=C(Cn1c(-c2cccs2)cc2ccccc21)NCCCN1CCN(c2ccc(F)cc2)CC1	0%	-28%	23µM*	i	23µM*	?
O=C(c1ccc(COc2c(F)c(F)cc(F)c2F)o1)N1CCN(c2ccccc2)CC1	-25%	-15%	12µM*	i	18µM*	-9%
SMILES	ATXN2 expr inh	HepG2 viability	DT40 TDP1 no CPT	S2 tox	TDP1 cell CPT	TGFb inhibitor
COc1ccc(-c2nn(C)c(=O)c3ccccc23)cc1NC(=O)COc1ccc(C)cc1	?	2%	18µM*	i	23µM*	0%
CCc1cccc(C)c1NC(=O)CN1C(=O)C2(SCC(=O)N2c2cccc(F)c2)c2ccccc21 (centres undefined)	0%	3%	-23%	i	-29%	-5%
COc1cccc(C(=O)Oc2c(CN3CCOCC3)cc(Cl)c3cccnc23)c1	10µM*	-55%	0.82µM*	?	0.73µM*	?
CCCOc1ccc(N2C(=O)CC(NCCCN3CCC(C(N)=O)CC3)C2=O)cc1 (centres undefined)	-3%	2%	?	i	26µM*	-1%
CC(=O)c1cccc(NC(=O)c2ccc3c(=O)n4c(nc3c2)CCCCC4)c1	19%	-24%	?	i	?	-25%
CCOC(=O)c1cc2c(C)n(-c3ccc(OCC)cc3)c(C)c2ccc1=O	-5%	-37%	15µM*	i	26µM*	?
Cc1ccc2c(c1)cc(C(=O)Nc1ccc(F)cc1F)n2C	1%	6%	7.3µM*	i	?	-5%
COc1ccc(C(=O)Nc2nnc(-c3ccco3)s2)cc1	7.9µM*	7%	?	?	?	1%
O=C(CCCCn1c(=O)[nH]c2ccsc2c1=O)N1CCN(c2cccc(Cl)c2)CC1	?	-24%	13µM*	?	16µM*	?
CSc1nc(N)nc(SCC(=O)Nc2ccc(Cl)cc2)c1C#N	1%	-51%	21µM*	i	?	?
Oc1ccc(Cl)cc1/C=C/c1ccc2cccc(O)c2n1	-20%	-65%	26µM*	?	?	?
COc1ccc(CNC(=O)c2sc3nc[nH]c(=O)c3c2C)cc1	.	2%	-15%	.	2%	15%
Cc1ccc(S(=O)(=O)N2CCN=C2SCc2ccc(Cl)c(Cl)c2)cc1	-2%	-14%	-29%	i	-5%	?
CC(=O)Nc1cccc(-c2ccnc3c2CC(C)(C(=O)Nc2cccc(OC(F)(F)F)c2)O3)c1 (centres undefined)	?	-51%	?	?	?	14µM*
CCCn1c(=O)c(C(=O)Nc2ccccc2N)c(O)c2ccccc21	.	-15%	?	i	26µM*	-4%
